S1P4 agonist = activates the human S1P4 receptor; O95977; S1P4-expressing cell line, agonist reporter assay; activation, % at 4.98 µM; hit rate 0.35% among 220,000; in the data active = activation above about 11%;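 note: 0% = DMSO vehicle and 100% = reference agonist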
S1P4 antagonist = antagonists of human S1P4 receptor. O95977. S1P4-expressing cells, antagonist mode, reporter read-out. inhibition, % at 4.98 µM. hit rate 0.26% among 220,000; in the data active = inhibition above about 29%;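 note: 0% = wells stimulated with agonist and 100% = vehicle wells without agonist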
PGE2 EP2 inh = blocks the human prostaglandin E2 receptor EP2; AID 1422; C6 glioma cells expressing human EP2, cAMP TR-FRET; cells stimulated with saturating PGE2; hit rate 0.52% among 260,000; inhibition, % at 25 µM;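 active = percent inhibition above 40 after rounding to a whole number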;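 note: rat C6 glioma host cells with rolipram phosphodiesterase inhibitor present; the protocol text gives 20 µM as final concentration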
S1P3 antag = S1P3 (human) receptor antagonism | Q99500 | CHO S1P3 NFAT-BLA reporter, FRET fluorescence, antagonist mode | inhibition, % at 4.98 µM | hit rate 0.27% among 170,000 | AID 485;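 active = inhibition above the plate cutoff, the mean inhibition of test wells on that plate plus 3 SD, cut at about 28% in these data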;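 note: cells challenged with S1P at its EC80 of 0.8 µM; blue over green emission ratio from cleaved BLA substrate after 4 h stimulation; 0% = S1P-stimulated wells and 100% = unstimulated DMSO-only wells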
Target sequence (Q99500 whole entry, looked up): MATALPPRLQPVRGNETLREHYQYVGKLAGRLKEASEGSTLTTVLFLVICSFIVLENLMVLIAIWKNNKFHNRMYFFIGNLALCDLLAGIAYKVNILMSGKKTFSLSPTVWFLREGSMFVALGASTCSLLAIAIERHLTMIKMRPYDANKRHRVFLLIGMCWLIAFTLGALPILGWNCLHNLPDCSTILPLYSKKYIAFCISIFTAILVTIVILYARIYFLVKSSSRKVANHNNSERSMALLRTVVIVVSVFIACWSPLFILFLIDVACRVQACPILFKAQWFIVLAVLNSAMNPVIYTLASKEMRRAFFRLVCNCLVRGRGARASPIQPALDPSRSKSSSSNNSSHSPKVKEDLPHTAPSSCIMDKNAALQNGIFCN
EP2 mod = modulates human prostaglandin E2 receptor EP2 signaling | induction, % at 25 µM | AID 940 | hit rate 0.83% among 260,000 | EP2-expressing cells, cAMP HTRF FRET, PGE2 co-stimulation;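 active = compounds whose cAMP rise, as percent of the full-agonist control response, exceeds 60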;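 note: rat C6 glioma line stably carrying human EP2 under a CMV promoter; the protocol text gives 20 µM as final concentration; 100% = response of wells given 1 µM PGE2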
S1P4 ag conf = human S1P4 agonism, confirmation; S1P4 agonist cell-based reporter assay; shares compounds with S1P4 agonist; activation, % at 4.98 µM; hit rate 7% among 740; in the data active = activation above about 12%;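 note: 0% = vehicle and 100% = full reference agonist response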
S1P1 agonist = human S1P1 agonism as S1P4 agonist counter-screen; shares compounds with S1P4 agonist; S1P1 agonist cell-based assay, activation; activation, % at 4.98 µM; hit rate 4% among 740; AID 1563; in the data active = activation above about 21%;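 note: 0% = vehicle wells and 100% = reference agonist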
Active calls of the source: *; · = no result given; ! = not active in a repeat. Shown are actives, neighbours in structure and some others; about 1.9% of the full set was active somewhere.

SMILES	S1P4 agonist	S1P4 antagonist	PGE2 EP2 inh	S1P3 antag	EP2 mod	S1P4 ag conf	S1P1 agonist
Nc1nonc1C(=O)NCCN=Cc1ccccc1O	-1	-4	15	·	20	·	·
COCCSc1nnc(NC(=O)c2ccc(C)c(C)c2)s1	·	·	8	·	-15	·	·
CCNc1nc2nc3ccc(C)cn3c(=O)c2cc1C(=O)NCC1CCCO1 (centres undefined)	13*	-23	6	-29	21	2	8
C=CCOc1ccccc1CN1CCc2c(nc(N3CCC(C)CC3)[nH]c2=O)C1	·	·	12	·	-21	·	·
Cc1ccc(CN(c2ccc(C(=O)NCC3CCCO3)cc2)S(C)(=O)=O)cc1 (centres undefined)	30*	-9	4	-8	10	-1	9
Cc1ccsc1/C=N\NC(=O)Cn1nnc2ccccc21	28*	-9	8	6	-2	-2	-6
CCNS(=O)(=O)c1cc(OC)ccc1OC	16*	-2	1	·	-14	-1	1
CC(C)CCOP(=O)(c1ccccc1)c1ccccc1	58*	-21	15	-7	40	-1	2
COc1ccc(-c2nnn(CC(=O)N(CCCN3CCOCC3)C(C(=O)NC3CCCC3)c3ccco3)n2)cc1 (centres undefined)	14*	-23	18	-1	12	-3	-9
CCOCCCNS(=O)(=O)c1ccc(NC(=O)N2c3ccccc3Sc3ccccc32)cc1	34*	0	13	·	0	-3	-9
CC(=O)Nc1ccc(/C=C/c2ccc3cccc([N+](=O)[O-])c3n2)cc1	0	-1	10	7	-16	·	·
Cc1cccc(CN(C(=S)Nc2c(C)cccc2C)c2cccnc2)c1	18*	-25	6	-3	0	-2	-9
COC(=O)CN1C(=O)/C(=C/c2ccc(OC)cc2)SC1=S	·	·	15	·	-23	·	·
O=C(c1cccnc1)C1CCN(C(=O)c2cccnc2)CC1	·	·	11	·	16	·	·
CCN(CC)C(=O)C1CCCN(Cc2ccccc2)C1 (centres undefined)	22*	5	15	·	8	-2	0
O/N=C/c1ccc(-c2cc(Cl)ccc2Cl)o1	1	-22	9	-6	32	·	·
Cc1cccc(NC(=S)N2CCN(S(=O)(=O)c3cccc(F)c3)CC2)c1	20*	4	9	-6	-11	-2	8
CC1CCC2(CC1)Nc1ccccc1CO2 (centres undefined)	·	·	12	·	31	·	·
Cc1ccccc1NS(=O)(=O)c1ccc(F)cc1	1	-21	6	-13	26	·	·
COc1ccc(CNC(=O)C2CCCN(S(=O)(=O)c3cccc4ccccc34)C2)c(OC)c1 (centres undefined)	·	·	7	·	-5	·	·
O=C(CSc1nc2ccccc2c(=O)n1-c1ccc(F)cc1)Nc1ccc(Cl)c(S(=O)(=O)N2CCOCC2)c1	3	16	5	0	4	·	·
CC(=O)c1ccc(Oc2ccc(C(=O)c3ccc(C)c(C)c3)cc2[N+](=O)[O-])cc1	14*	11	8	-9	-20	-2	-3
COc1ccc(CCNC(=O)Nc2ccccc2[N+](=O)[O-])cc1	21*	1	6	7	-76	-3	-1
C=CCn1c(SCC(=O)Nc2cc(C)ccc2C)nnc1-c1ccncc1	·	·	15	·	14	·	·
Cc1ccc(S(=O)(=O)CNC(=O)c2ccccc2)cc1	24*	-2	10	-9	9	-2	1
SMILES	S1P4 agonist	S1P4 antagonist	PGE2 EP2 inh	S1P3 antag	EP2 mod	S1P4 ag conf	S1P1 agonist
O=C(N/N=C/c1cn(-c2cccs2)nc1-c1ccccc1)c1ccccc1Br	11*	1	15	9	-15	-2	1
CCOc1ccc(Cl)cc1S(=O)(=O)N1CCN(c2ccc(C)c(C)c2)CC1	-1	-27	2	·	-39	·	·
Cc1cc(=O)c2ccccc2n1CC(=O)NCc1ccccc1	19*	-24	9	3	-44	-1	-2
COc1ccccc1NC(=O)CSc1nnc(-c2ccncc2)n1C1CCCCC1	·	·	8	·	51	·	·
Cc1ccc(CCNC(=O)c2nnn(-c3cc(C)cc(C)c3)c2N)cc1	11*	-12	7	1	-39	-2	-3
O=C(NC1CCN(Cc2ccccc2)CC1)c1cccc(S(=O)(=O)Nc2cc(C(F)(F)F)ccc2Cl)c1	25*	-24	8	-4	-80	-2	-2
CCOc1ccc(NC(=O)Nc2cccc(C(=O)O)c2)cc1	0	-9	1	7	10	·	·
COc1ccc(NC(=S)c2ccncc2)cc1	19*	-24	13	3	-12	-2	-6
COc1ccc(-n2nc3ccc(NC(=S)NC(=O)c4ccccc4OC)cc3n2)cc1	·	·	13	·	21	·	·
NC1=NC(=Nc2cccc(S(N)(=O)=O)c2)c2ccccc21	0	0	11	-7	0	·	·
Cc1ncc([N+](=O)[O-])n1CC(=O)NCCc1ccccc1	16*	3	3	-15	17	-1	-1
Cn1c(-c2cc3ccc(OC(=O)C(C)(C)C)cc3oc2=O)nc2ccccc21	24*	7	8	·	-1	18*	11
COc1ccc2c(c1OC)C(=O)OC2Nc1ccccc1S(=O)(=O)C(F)F (centres undefined)	17*	-32	9	1	14	0	3
Cc1ccc2nc(Cl)c(/C=C/C(=O)c3ccco3)cc2c1	1	3	8	1	-38	·	·
CCOC(=O)c1c(C)[nH]c(C2=NNC(=Nc3ccccc3)SC2)c1C	62*	-5	10	4	16	-1	-4
N#Cc1c(-n2cccc2C=O)sc2c1CCCC2	19*	-12	3	-12	16	14*	-4
CCOC(=O)c1sc(Nc2nc(OC)cc(OC)n2)nc1C	64*	6	5	-7	14	-2	-1
Cc1cc(NC(=O)C2C3C(=O)N(Cc4ccc(Cl)cc4)C(C(=O)NCc4ccccc4)C34C=CC2(C)O4)no1 (centres undefined)	18*	-15	16	·	-14	-2	-6
CC1N(C)c2cccc3cccc(c23)N1C	-1	-33	11	·	21	·	·
O=c1cc(N2CCCCC2)nc2n1CCCS2	25*	-8	7	·	16	-3	-2
O=C(Cc1cccs1)Nc1ccccc1C(=O)O	117*	-11	7	-22	25	-2	5
Cc1cc2cc(C#N)c(SCC(=O)N3CCOCC3)nc2cc1C	·	·	31	·	49	·	·
CCn1c(=O)c2cc(C(=O)N(C)c3ccccc3F)sc2c2ccccc21	21*	-5	7	14	-2	-2	-6
Cc1cc(=O)c2ccccc2n1Cc1ccccc1	3	-9	9	-2	-6	·	·
COC(=O)c1c(-n2c(C)cc(C=O)c2C)sc2c1CCCC2	12*	2	19	·	27	15*	-3
CCc1nc2ccc(C(=O)NCc3ccco3)cc2nc1CC	-1	1	9	4	-23	·	·
